Compound activity from PubChem.
Luc counter: counter-screen: inhibitors of Kinase-Glo firefly luciferase | Potency, µM (highest dose often 38.3 µM), usual class: inhibitors | Q27757 | Kinase-Glo luciferase, ATP luminescence, 8 min | AID 1379 | 0.28% of 200,000 active; further: nearly all actives have a fitted effect of over 60% in size
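Inhibition of Kinase-Glo luciferase light generation was assessed at 10 uM ATP in pH 7.2 imidazole buffer, with luminescence measured after eight minutes at ambient temperature.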
Rab9 prom act: activates the Rab9 promoter | Huh7 Rab9 promoter-luciferase reporter, luminescence, 24 h | Potency, µM (series often up to 9.22 µM), hits mostly activators | 2.8% of 320,000 active | AID 485297; further: nearly all actives have a fitted effect of over 60% in size
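Huh7 cells stably carrying a Rab9 promoter-luciferase reporter, 1500 cells per well in OP-MEM I with 10% FBS, treated with compound 24 hours at 37C. Luciferase activity read by luminescence after 10 minutes with Amplite reagent.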
FLuc modulator: firefly luciferase modulation, counter-screen for miR-21 project; purified FLuc, Km substrates, luminescence inhibition; Potency, µM (top dose mostly 57.5 µM), most hits filed as inhibitors; 6.9% of 360,000 active; AID 588342; further: nearly all actives have a fitted effect of over 55% in size
Target sequence (P08659 whole entry, looked up): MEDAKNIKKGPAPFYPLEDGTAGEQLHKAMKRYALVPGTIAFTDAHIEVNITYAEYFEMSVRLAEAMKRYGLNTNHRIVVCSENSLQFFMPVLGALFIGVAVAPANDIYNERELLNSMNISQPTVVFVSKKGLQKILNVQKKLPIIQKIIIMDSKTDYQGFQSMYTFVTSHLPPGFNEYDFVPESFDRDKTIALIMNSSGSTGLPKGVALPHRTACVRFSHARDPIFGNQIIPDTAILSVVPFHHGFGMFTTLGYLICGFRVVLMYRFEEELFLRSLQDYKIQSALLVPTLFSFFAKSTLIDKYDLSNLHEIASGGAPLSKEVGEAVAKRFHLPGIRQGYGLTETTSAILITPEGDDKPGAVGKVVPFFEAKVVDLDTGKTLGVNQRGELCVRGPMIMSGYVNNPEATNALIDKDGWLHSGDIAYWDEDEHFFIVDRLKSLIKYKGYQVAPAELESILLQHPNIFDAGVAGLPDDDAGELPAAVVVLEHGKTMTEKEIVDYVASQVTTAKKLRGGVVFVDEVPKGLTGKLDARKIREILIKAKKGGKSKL
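Biochemical qHTS of compounds, final roughly 60 µM downward over six points, against 10 nM purified firefly luciferase using Km concentrations of substrates (10 uM D-luciferin, 10 uM ATP) in Tris acetate pH 7.5 buffer; luminescence output.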
SMN2 splice up: increases expression of the SMN2 splice variant | AID 1458 | Potency, µM (series often up to 46.1 µM), most hits filed as activators | 2.8% of 210,000 active | HEK293 SMN2-luciferase splicing reporter, luminescence, 30-36 h; further: nearly all actives have a fitted effect of over 55% in size
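qHTS luciferase splicing reporter: luminescence rises when SMN2 exon 7 is included in transfected HEK293 cells. Compound exposure lasted 30-36 h at 37C, with 4.5 mM final sodium butyrate as control, followed by a ONE-Glo read.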
ELG1 genotoxic: induces genotoxicity in HEK293T cells with luciferase-tagged ELG1; HEK293T ELG1-luciferase reporter, luminescence, 16 h; Potency, µM (highest dose often 46 µM), actives largely listed as activators; 1.3% of 330,000 active; further: nearly all actives have a fitted effect of over 60% in size
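After overnight (16 hr) compound treatment at 37 °C, ELG1-luciferase HEK293T cells were lysed with ONE-Glo; luminescence quantified 30 min later at room temperature.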
NPC1 promoter act: activates the NPC1 promoter | Potency, µM (doses to about 9.22 µM), hits mostly activators | Huh7 NPC1 promoter luciferase reporter, 24 h | 2.4% of 320,000 active; further: nearly all actives have a fitted effect of over 60% in size
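Luminescence from an NPC1 promoter-driven luciferase reporter in stably transfected Huh7 cells was measured after 24 h compound treatment at 37 °C, followed by 10 min ambient incubation with luciferase detection reagent.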
A number is an active result; . = inactive; ? = inconclusive; / = not tested or not shown. An excerpt weighted towards active compounds, which were near 7.5% of everything screened. The call rests on the fitted dose curve; in most records, active means well fitted curve in the direction sought with a large enough effect; inconclusive means small, poorly fitted or top-dose-only effect, or another doubt; inactive means no such curve, though single readings can be large; an effect the other way counts as inactive or inconclusive.

SMILES	Luc counter	Rab9 prom act	FLuc modulator	SMN2 splice up	ELG1 genotoxic	NPC1 promoter act
Cn1cccc1/C=C1/SC(=S)N(CC(=O)O)C1=O	.	.	?	.	.	.
Cc1ccc(O)c(C(=O)c2cc(C#N)c(=O)n(-c3nccs3)c2)c1	.	.	.	/	.	.
Cc1cc(C(=O)COC(=O)c2ccc(Br)o2)c(C)n1Cc1ccco1	.	3.2µM	2.7µM	.	?	.
CCOC(=O)c1cc(/C(C)=N/OC(=O)c2ccc(Cl)cc2)on1	/	.	.	/	.	.
O=C(O)c1cc(-c2cccnc2)nc2ccccc12	/	.	.	/	.	.
CCSc1nc(-c2ccccc2OC)nc2c1Cc1c(CO)cnc(C)c1O2	/	/	.	/	/	/
COc1cc(/C=C2/SC(=S)N(Cc3ccccc3)C2=O)ccc1O	/	.	27µM	/	?	.
CCc1ccc(NC(=O)Cn2c(=O)n(Cc3ccccc3)c(=O)c3oc4ccccc4c32)cc1	/	/	.	/	/	/
COc1ccc2cc(C(=O)NCc3ccc4c(c3)CCN4C(=O)c3ccccc3)[nH]c2c1	/	/	.	/	/	/
Cc1cc(NC(=O)c2ccco2)ccc1-n1cnnn1	.	?	21.3µM	.	?	?
CC1CCC(N2CCN(C(=O)c3ccccc3F)CC2)CC1 (stereo unspecified)	/	.	.	/	.	.
COc1ccc(-c2cn3cc(C)ccc3n2)cc1OC	?	0.63µM	0.85µM	4µM	1µM	1µM
O=C(c1ccc(-c2ccc([N+](=O)[O-])cc2)o1)N1CCCC(C(F)(F)F)C1 (stereo unspecified)	/	.	.	/	.	.
COc1ccc(-c2nn(-c3ccccc3)cc2/C=C/C(=O)N2CCOCC2)cc1OC	.	.	24µM	.	.	.
CC(C)COc1ccc(C(=O)Nc2onc3c2CCCC3)cc1	/	/	0.34µM	.	/	/
COC(=O)c1ccc(NC(=O)CSc2ncc3c(n2)-c2cc(Cl)ccc2N(Cc2ccccc2)S3(=O)=O)cc1	/	/	.	/	/	/
O=C(COC(=O)c1ccccc1-n1cnnn1)c1ccccc1	/	.	19µM	/	.	.
CCOc1ccc(NC(=O)CSc2nc(=O)n(CCCN3CCOCC3)c3c2CCC3)cc1	/	.	.	/	.	.
O=C(O)c1cc(-c2cc(C(=O)O)c3ccccc3n2)nc2ccccc12	/	.	?	/	.	.
N#CCSc1nc2ccccc2o1	/	.	.	/	.	.
Cc1ccc2c(COC(=O)C3=COCCO3)cc(=O)oc2c1	.	0.79µM	0.85µM	?	1.8µM	3.2µM
CCn1cc(C(=O)OCC(=O)c2ccccc2)c(=O)c2ccc(C)nc21	.	.	.	.	.	.
COc1ccccc1NC(=O)CCS(=O)(=O)c1ccc2nc(C)sc2c1	/	/	.	/	/	/
Fc1ccc2nc(Nc3nc4cc5c(cc4s3)OCO5)sc2c1	.	2µM	6µM	11µM	13µM	2.5µM
COc1ccc(-c2nc3nc(C)cc(C)n3n2)cc1	.	?	11µM	13µM	?	?
SMILES	Luc counter	Rab9 prom act	FLuc modulator	SMN2 splice up	ELG1 genotoxic	NPC1 promoter act
COC(OC)c1ccnc(-c2ccc(OC(=O)c3ccccc3)cc2)n1	.	.	17µM	.	.	.
COc1cccc(NC(=O)N2CCc3ccccc3C2)c1	/	2.82µM	16.9µM	/	?	3.98µM
COc1ccc2c(c1)-c1nc(NC(=O)c3ccc(OC)c(Br)c3)sc1CC2	/	/	.	.	/	/
CCOCCCNC(=O)Cn1ncc2c([nH]c3ccccc32)c1=O	/	/	.	/	/	/
COC(=O)c1ccc(-c2cc3onc(-c4ccccc4)c3c(=O)n2C)cc1	/	.	4.3µM	/	?	?
COC(=O)[C@@H]1C[C@H]1[C@@H](NC(=O)Oc1ccc(F)cc1)c1ccccc1	.	/	/	.	/	/
COc1ccccc1CNS(=O)(=O)c1ccc(F)c(C(=O)Nc2cc(Cl)ccc2OC)c1	/	/	.	/	/	/
Cc1ccn2c(Nc3ccc(C(C)C)cc3)c(-c3cccs3)nc2c1	/	/	?	.	/	/
COc1ccc(C(=O)N/N=C/c2c(CO)cnc(C)c2O)cc1	.	.	21.3µM	.	.	.
Cc1ccc(NC(=S)NCC(C)C)cc1	.	.	19µM	?	.	.
CCCCCCn1cnc2c(oc3nc4c(cc32)CCCC4)c1=O	.	3.2µM	?	11µM	.	?
Cc1cc(N2CCN(C3CCCC3)CC2)n2ncc(-c3ccccc3)c2n1	.	.	?	.	?	.
COc1ccc(C(=O)N/N=C/c2sc(=O)n(Cc3cccc(C(=O)O)c3)c2Cl)cc1	/	.	26.9µM	/	.	.
CNC(=O)[C@H]1O[C@@H](n2cnc3c(NCc4cccc(I)c4)ncnc32)[C@H](O)[C@@H]1O	/	.	.	.	?	.
CC(/C=N\NC(=O)c1cc(C)oc1C)=C\c1ccccc1	.	2.5µM	2.1µM	?	?	?
COc1cccc(N2CC(C(=O)Nc3nnc(SCC(=O)NC4CCCC4)s3)CC2=O)c1 (stereo unspecified)	/	.	.	/	.	.
Cc1ccc(C(=O)CSc2nnc(C3CC3)n2C2CC2)s1	/	?	19µM	/	?	?
COc1ccccc1CNC(=O)CCC1N=C2c3ccccc3N=C(SCC(N)=O)N2C1=O (stereo unspecified)	/	/	.	/	/	/
O=C(NCc1ccco1)c1cc(-c2cccs2)on1	.	2.8µM	11µM	?	?	3.2µM
CN(C)c1ccc(NC(=O)c2ccc(Cn3cc([N+](=O)[O-])cn3)cc2)cc1	.	.	12µM	.	.	.
CCCCN(C)S(=O)(=O)c1cc(-c2cc(C)no2)ccc1C	/	/	.	/	/	/
Cc1ccc(S(=O)(=O)N(CC(=O)N2CCc3ccccc3C2)c2ccc(C)c(C)c2)cc1	/	/	.	.	/	/
COc1cc(C(C)=O)ccc1OCC(=O)OCCCOC(=O)COc1ccc(C(C)=O)cc1OC	/	.	.	/	.	.
Clc1ccc(-c2cn3cc(Br)ccc3n2)cc1Cl	.	2.2µM	0.21µM	2.2µM	0.82µM	4µM
COc1ccc(N(CC(=O)NCCSCc2ccc(Cl)cc2)S(C)(=O)=O)cc1Cl	/	.	.	/	.	.
SMILES	Luc counter	Rab9 prom act	FLuc modulator	SMN2 splice up	ELG1 genotoxic	NPC1 promoter act
Cc1cc(Cl)c2oc(C(=O)N3CCN(C(=O)c4ccco4)CC3)c(C)c2c1	/	?	11µM	/	?	?
CCOc1ccc(N(C)C(=O)CS(=O)(=O)c2cccc3nsnc23)cc1	/	/	.	/	/	/
COc1c(C)cc(S(=O)(=O)NCCc2c(C)[nH]c3ccccc23)c(C)c1C	/	/	.	.	/	/
COc1ccc(NC(=O)Cn2nnc(C(=O)NCCc3ccc(OC)c(OC)c3)c2N)c(OC)c1	.	.	.	.	.	.
C/C(=N/NC(=O)c1ccc2c(c1)OCO2)c1cccc([N+](=O)[O-])c1	/	2.24µM	6.01µM	/	8.2µM	2µM
O=C(Nc1cc2c(cc1C(=O)O)OCCCO2)c1ccc(C(F)(F)F)cc1	/	2.8µM	13µM	/	18µM	4µM
Cc1csc(NC(=O)Cc2ccc(F)cc2)n1	/	3.55µM	?	/	?	?
CCCOc1ccc(-c2nnc(-c3cccs3)o2)cc1	.	0.562µM	0.675µM	4.47µM	?	0.708µM
O=C(Nc1cnc2ccccn2c1=O)c1ccc(Cl)cc1	.	2.2µM	15µM	35µM	?	3.5µM
O=C(O)c1ccc(OCc2ccc(C(=O)O)o2)cc1	/	.	.	/	.	.
CCN(CC)CCNC(=O)C1c2cc(OC)c(OC)cc2C(=O)N(C)C1c1cccs1 (stereo unspecified)	.	.	.	.	.	.
